mHTT CaM bind = disrupts binding of mutant huntingtin to calmodulin; inhibition, % at 15 µM; AlphaScreen His-mHTT/GST-CaM binding, luminescence; 190,000 compounds, 3.6% hits;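 further: 0% = both proteins with DMSO and 100% = one protein alone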
Pf apPOL inh = Pf-apPOL DNA polymerase inhibition; inhibition, % at 10 µM; AID 1794808; Recombinant Pf-apPOL, molecular beacon fluorescence, 1.5 h; 210,000 compounds, 0.25% hits
Numbers without * were called inactive; i = inactive; nt = no result shown; ! = not confirmed by another sample. Rows were chosen to be rich in hits. Some 3.6% of all compounds tested hit in one or more screens of this group. No stated cut-off is given here; in the data, active means inhibition above about 50%; inactive means the rest.

SMILES	mHTT CaM bind	Pf apPOL inh
N#CC1=C(N)SC(N)=C(C#N)C1c1ccc(Cl)cc1Cl	8	-8
COc1ccc(C2C3=C(CCCC3=O)NC3=C2C(=O)c2ccccc23)cc1 (stereo unspecified)	61*	-2
Cc1nn(C2CCS(=O)(=O)C2)c(C)c1N1CCN(C(=O)NCc2cccs2)CC1 (stereo unspecified)	1	-1
CCOc1ccccc1NC(=O)N1CCC2(CC1)Nc1ccccc1-n1cccc12	21	-7
COc1ccc(C(CC(=O)N2CCOCC2)c2c(OC)cc(OC)c3c(-c4ccccc4)cc(=O)oc23)cc1 (stereo unspecified)	43	8
O=C(Nc1ccc(F)c(F)c1)c1cnc(-c2ccc(F)cc2)nc1-c1ccncc1	-1	40
C[N+](C)(C)C(Cc1c[nH]c(=S)[nH]1)C(=O)[O-] (stereo unspecified)	nt	-14
COc1ccc(C(CCN2CCCC(C)C2)c2c(O)cc(OC)cc2OC)cc1 (stereo unspecified)	15	-1
Cc1cc(Cl)ccc1OCC(=O)Nc1ccc2oc(-c3ccncc3)nc2c1	-1	3
CN(C)CC1CN(C(=O)c2ccoc2)CC12CCOCC2 (stereo unspecified)	-9	-9
c1ccc(-c2n[nH]c(C3CCCN3Cc3ccccn3)n2)cc1 (stereo unspecified)	100*	-30
Cc1nn(C)c2c1S(=O)(=O)N=C(N1CCOCC1)S2	nt	1
Cc1ccsc1C=CC(=O)ON=C(N)c1ccc(C(F)(F)F)cc1	nt	-5
Cc1c(Cl)cccc1NC(=O)CN1C(=O)C2(OCCCO2)c2ccccc21	8	-7
CCc1ccccc1NC(=O)Cn1ccc2c(C)nn(C)c2c1=O	-3	-1
CCOc1ccccc1C(=O)N1CCc2cc(OC)c(OC)cc2C1COc1ccc(OC)cc1 (stereo unspecified)	39	-2
Cc1nc(-c2cccc(F)c2)sc1C(=O)NC1CC1	-1	-1
COc1ccc(C(NC(=O)Cc2ccccc2)c2ccc3cccnc3c2O)cc1OC (stereo unspecified)	100*	87*!
COc1ccc(NC(=O)C2CCN(c3cc(=O)n(C)c(=O)n3C)CC2)cc1OC	39	0
CCCC1c2cccn2CCN1C(=O)Nc1cccc(F)c1 (stereo unspecified)	26	-13
CN(CCNC(=O)C1CCc2nc(N3CCOCC3)ncc2C1)C1CCCCC1 (stereo unspecified)	-1	-9
CCSc1nnc(-c2nn(C)c3c2CN(C(=O)CC)CC3)n1C	-6	-3
O=C(Cc1csc(NC(=O)c2ccc[nH]c2=O)n1)NCc1cccs1	64*	-5
O=C1S/C(=C\c2ccccc2)C(=O)N1CNc1cccc(C(F)(F)F)c1	-4	0
O=C(c1ccco1)N1CCCC(c2ccnc(-c3ccccc3)n2)C1 (stereo unspecified)	61*	-2
SMILES	mHTT CaM bind	Pf apPOL inh
CC(O)Cn1c2ccccc2c2cc(Cl)ccc21 (stereo unspecified)	19	9
CCc1ccccc1NC(=O)c1cccnc1-c1ccsc1	2	0
O=C(Nc1nnc(-c2ccccc2)s1)c1ccccc1I	-3	-7
CN(C)c1ccc(N=C2C=CC(=O)C=C2)cc1	95*	nt
CCN(CC)C(=O)CC(c1ccc(N(C)C)cc1)c1c(OC)cc(OC)c2c(-c3ccccc3)cc(=O)oc12 (stereo unspecified)	3	1
COc1cc(CN2CCN(c3ccc([N+](=O)[O-])cc3)CC2)cc(I)c1O	42	-7
NNc1nc(Nc2ccccc2)nc(N2CCCC2)n1	81*	-6
CC1(C)C2CCC1(C)C(OCC(O)CN1CCN(Cc3ccccc3)CC1)C2 (stereo unspecified)	24	-4
CC(C)(C)OCC(O)CN1CCC(Cc2ccccc2)CC1 (stereo unspecified)	-4	-2
CCCC(CCC)C(=O)NCCC1CCN(C(=O)Nc2cccc(C)c2)CC1	-3	2
Cc1cc(C(=O)N2CCC(COCc3ccccc3)CC2)no1	-14	-9
COc1ccc(C2C3=C(Nc4ncnn42)c2ccccc2OC3c2ccccc2Cl)cc1OC (stereo unspecified)	70*	-6
COc1cc(/C=C2/C(=O)N(c3cccc(Br)c3)N=C2C)cc(OC)c1O	88*	-3
CN(C)c1ccc(C(CNC(=O)c2cccc([N+](=O)[O-])c2)N2CCOCC2)cc1 (stereo unspecified)	-7	-5
Cc1ccc2nc3c(cc(C(=O)NCCc4ccccc4)c(=N)n3Cc3ccco3)c(=O)n2c1	56*	-1
Cc1cc2n(n1)CCC(=O)N2CCCC(=O)N1CCN(c2cc(Cl)ccc2C)CC1	84*	-6
COc1ccc(Nc2nnc(-c3ccc(C(=O)NCCO)cc3)c3ccccc23)cc1	2	-4
COc1ccc(-n2ccnc(NC(=O)c3cccc(F)c3)c2=O)cc1	-3	-1
CC1CC(=O)N(c2ccc(N3CCN(c4cccc(Cl)c4)CC3)c([N+](=O)[O-])c2)C1=O (stereo unspecified)	46	-14
O=C1[C@H](Cc2ccccc2)NCCCC[C@@H](c2ccc(Cl)cc2)N1Cc1ccccc1	91*	-4
CCc1cccc(C)c1NC(=O)c1cc(OC)c(OC)c(OC)c1	-7	4
O=C(Nc1nnc(-c2ccco2)o1)c1cc2cc([N+](=O)[O-])ccc2s1	1	6
CCOc1ccccc1NC(=O)N1CC(CC)Oc2ccccc21 (stereo unspecified)	-49	-4
CC(C)(Oc1ccc(Cl)cc1)C(=O)Nc1ccncc1	-3	-2
CCOc1ccc(-n2c(SC(CC)C(=O)N(CC)CC)nc3n[nH]c(C)c3c2=N)cc1 (stereo unspecified)	52*	-3
SMILES	mHTT CaM bind	Pf apPOL inh
CCc1nnc(NC(=O)c2ccc(S(=O)(=O)N(C)C)cc2)o1	24	-4
CCN1C(=O)c2cccc3c(NC(=O)COc4ccc(Cl)cc4)ccc1c23	52*	-6
Cn1c(OCc2cccnc2)nc2c1c(=O)n(Cc1ccccc1F)c(=O)n2C	-4	-2
Cc1cc(C)c(-c2ccc(=O)n(CC(=O)Nc3ccc4c(c3)OCCO4)n2)cc1C	12	-4
CCNC(=O)CCC1CCCN(c2cc(NC3CC3)ncn2)C1 (stereo unspecified)	-10	-7
COc1ccc(Nc2ncc3c(n2)CCN(Cc2cc(Br)cs2)C3)cc1	66*	-9
Cc1ccc(NC2=C(n3nnc4ccccc43)C(=O)c3ccccc3C2=O)cc1	52*	3
O=C(NC1CC1)c1ccc(CS(=O)(=O)Cc2ccc(Cl)cc2)o1	-11	-16
Cc1ccc(S(=O)(=O)c2ccc(Cl)cc2)cc1S(=O)(=O)Nc1ccc(C(=O)O)cc1	-2	3
COc1ccc(OC)c(NC(=O)C2CCc3sc(C(=O)N4CCCC4)cc3C2)c1 (stereo unspecified)	27	1
O=C(c1ccoc1)N1CCCC2(C1)Nc1ccccc1NC2=NCc1ccccc1 (stereo unspecified)	100*	4
Cc1cc(N)c(-n2cc3c(c2-c2ccccc2)c(=O)n(C)c(=O)n3C)cc1C	13	82*
COc1ccc(N2CCN(CC(O)COCC34CC5CC(CC(C5)C3)C4)CC2)cc1 (stereo unspecified)	70*	-7
O=C(NNC(=O)C(F)(F)Sc1ccccc1)c1ccsc1	nt	54*
O=c1[nH]c(CN2CCOCC2)nc2ccccc12	nt	-18
O=C(c1ccc(Br)cc1)N1CCN(c2ccc([N+](=O)[O-])c(N3CCCC3)c2)CC1	8	17
Fc1ccccc1-c1nc(-c2cccc(-c3ccn[nH]3)c2)no1	9	2
O=C(NCCCN1CCCC1=O)Nc1c[nH]c2ccccc12	8	8
O=C1C=CC(=NS(=O)(=O)c2ccc(F)cc2)c2ccccc21	100*	-4
COc1ccc(CNc2cccc(N(C)C)c2)cc1	96*	-3
C=CCNC(=O)c1nc(N2CCCCC2)c2c(C)c(C)n(-c3ccccc3)c2n1	89*	-5
COc1ccc(Br)cc1/C=C(\C#N)c1nn(CCO)c(N)c1C#N	47	-1
